In the library only some 10% were active in any assay of this set; here they are far more common.
GLS inh – qHTS for Inhibitors of Glutaminase (GLS); GLS enzymatic activity, qHTS titration; Glutaminase kidney isoform, mitochondrial (Homo sapiens), O94925; Potency, µM (top dose mostly 45.5 µM), for inactives: at the top dose activity change, negative = inhibition, usual class: inhibitors; hit rate 0.21% among 410,000; also: % is scaled to controls: 0 for no effect and ±100 for the full control effect
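Glutamate formation by hKGA was monitored fluorometrically using coupled glutamate oxidase, HRP and Amplex Red. Substrate was added as 1 mM L-glutamine solution; incubation was 30 min at RT after an initial read.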
BAZ2B block – qHTS Assay for Inhibitors of BAZ2B | AlphaScreen BAZ2B-H3K14Ac peptide displacement | Potency, µM (titrated, usually from 114 µM), for the others: top-dose activity change, negative = inhibition, most hits filed as inhibitors | hit rate 4.4% among 360,000; also: % is scaled to controls: 0 for no effect and ±100 for the full control effect; nearly all actives have a fitted effect of over 60% in size
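Complex of BAZ2B and biotin-H3K14Ac (50 nM apiece) forms over 30 min at RT, then faces library compounds up to 110 uM for another 30 min; AlphaScreen beads added, 20 min dark incubation, luminescence read.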
L3MBTL1 inh – qHTS Assay for the Inhibitors of L3MBTL1 | AID 485360, 2010 | AlphaScreen L3MBTL1–H3K9me1 peptide binding | Potency, µM (doses to about 57.1 µM), inactives show at the top dose activity, negative = inhibition, most hits filed as inhibitors | Lethal(3)malignant brain tumor-like protein 1 (Homo sapiens), Q9Y468 | hit rate 0.66% among 230,000; also: % is scaled to controls: 0 for no effect and ±100 for the full control effect; nearly all actives have a fitted effect of over 60% in size
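L3MBTL1 (50 nM) pre-complexed 30 min with biotinylated H3(1-15)K9me1 peptide (75 nM), then compounds added for 30 min at room temperature; AlphaScreen streptavidin donor/nickel chelate acceptor beads (10 ug/mL final) read after 30 min dark incubation.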
G9a inh – qHTS Assay for Inhibitors of Histone Lysine Methyltransferase G9a. G9a H3K9 monomethylation, AlphaScreen, 2 h. Histone-lysine N-methyltransferase EHMT2 (Homo sapiens), Q96KQ7. AID 504332, 2011. hit rate 8.8% among 350,000. Potency, µM (top dose mostly 102 µM), for the others: at the highest dose activity, negative = inhibition, hits mostly inhibitors; also: % is scaled to controls: 0 for no effect and ±100 for the full control effect; nearly all actives have a fitted effect of over 75% in size
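Compounds were preincubated with 20 nM G9a for 15 min, after which biotinylated H3K9 peptide (500 nM) and SAM (20 uM) started a 2 h room-temperature reaction. Monomethylated product was quantified by antibody-based AlphaScreen chemiluminescence.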
JMJD2A Tudor – qHTS Assay for Inhibitors of JMJD2A-Tudor Domain | Potency, µM (doses to about 114 µM), for inactives: at the highest dose activity change, negative = inhibition, actives largely listed as inhibitors | AlphaScreen JMJD2A-Tudor / H3K4me3 peptide binding | hit rate 4.4% among 390,000 | Lysine-specific demethylase 4A (Homo sapiens), O75164; also: % is scaled to controls: 0 for no effect and ±100 for the full control effect; nearly all actives have a fitted effect of over 50% in size
Target sequence (O75164 whole entry, looked up, the tested form may be a part): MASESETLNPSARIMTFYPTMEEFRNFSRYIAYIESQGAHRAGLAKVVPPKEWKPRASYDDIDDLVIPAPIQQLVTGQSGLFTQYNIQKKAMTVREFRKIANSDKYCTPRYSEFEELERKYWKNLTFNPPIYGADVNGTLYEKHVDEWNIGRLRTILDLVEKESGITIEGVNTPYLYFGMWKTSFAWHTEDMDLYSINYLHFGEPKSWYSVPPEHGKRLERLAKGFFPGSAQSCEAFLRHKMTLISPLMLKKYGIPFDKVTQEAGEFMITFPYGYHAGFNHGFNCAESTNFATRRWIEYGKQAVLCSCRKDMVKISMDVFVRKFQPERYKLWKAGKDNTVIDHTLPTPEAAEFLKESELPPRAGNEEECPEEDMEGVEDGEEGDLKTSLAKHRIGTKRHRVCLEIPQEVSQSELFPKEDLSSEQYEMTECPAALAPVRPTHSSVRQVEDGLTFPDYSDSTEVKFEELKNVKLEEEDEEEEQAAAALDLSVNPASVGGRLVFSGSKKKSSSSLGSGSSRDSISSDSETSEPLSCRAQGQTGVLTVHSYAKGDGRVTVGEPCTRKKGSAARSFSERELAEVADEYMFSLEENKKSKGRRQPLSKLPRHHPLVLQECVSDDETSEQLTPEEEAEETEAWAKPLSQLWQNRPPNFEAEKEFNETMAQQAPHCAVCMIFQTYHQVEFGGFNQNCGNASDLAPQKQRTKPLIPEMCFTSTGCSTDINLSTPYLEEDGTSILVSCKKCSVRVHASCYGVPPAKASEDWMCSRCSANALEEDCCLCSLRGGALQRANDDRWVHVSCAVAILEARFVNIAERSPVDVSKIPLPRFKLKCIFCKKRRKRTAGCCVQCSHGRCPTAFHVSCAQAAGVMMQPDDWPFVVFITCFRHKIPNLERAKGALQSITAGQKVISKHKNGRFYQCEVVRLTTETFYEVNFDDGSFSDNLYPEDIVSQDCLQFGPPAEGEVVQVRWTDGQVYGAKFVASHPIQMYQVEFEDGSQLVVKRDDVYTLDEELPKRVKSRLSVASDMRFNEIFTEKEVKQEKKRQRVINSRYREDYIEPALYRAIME
HP1b chromo inh – HTS for Inhibitors of HP1-beta Chromodomain Interactions with Methylated Histone Tails; AlphaScreen HP1-beta / biotin-H3K9me3 peptide binding; hit rate 0.56% among 390,000; Chromobox protein homolog 1 (Homo sapiens), P83916; Potency, µM (series often up to 114 µM), for the others: top-dose activity change, negative = inhibition, actives largely listed as inhibitors; also: nearly all actives have a fitted effect of over 70% in size
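Compound inhibition of the preformed complex between 50 nM HP1-beta and 50 nM biotinylated H3K9me3 peptide was read by AlphaScreen. Buffer was PBS pH 7.4 with 0.01% Tween-20. Incubations ran 30 min at room temperature, with 10 ug/mL donor/acceptor beads.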
Active calls of the source: *; u = inconclusive; x = not tested or not shown; [ ] = another dose, or the depositor's remark. Calls follow the shape of the dose curve; as a rule, active = well fitted curve in the direction sought with a large enough effect; inconclusive = small, poorly fitted or top-dose-only effect, or another doubt; inactive = no such curve, though single readings can be large; an effect the other way counts as inactive or inconclusive. Potency is read from the fitted curve at half-maximal effect.

SMILES	GLS inh	BAZ2B block	L3MBTL1 inh	G9a inh	JMJD2A Tudor	HP1b chromo inh
CN(CCO)c1ccc(C(C(=O)c2ccccc2)c2ccc(N(C)CCO)cc2)cc1	32%	45µM*	u	4%[2.33 µM]	45µM*	u
Cc1ccc(NC(=O)CN2C=NS(=O)(=O)c3ccccc32)c(C)c1	-17%	-1%	x	-2%[59 µM]	-28%	-9%
COc1ccc(S(=O)(=O)NCCc2csc3nc(-c4cccc(C)c4)nn23)cc1F	3%	u	x	6%[59 µM]	-17%	36%
COC(=O)CCC(=O)OC1(C)C(=O)C=C2C=C(C3CC3)N(C3CC3)C=C2C1=O (stereo not given)	16%	-16%	x	32%[59 µM]	-21%	13%
CN1CCN(Cc2cccc(Oc3ccccc3)c2)CC1	-6%	0%	x	71µM*	-20%	18%
Cc1cccc2c1N(C(=O)CN1C(=O)c3ccccc3C1=O)C(C)(C)c1ssc(=S)c1-2	9%	u	27%	-95%[59 µM]	u	u
CCc1nc2ccc(C(=O)NCCc3ccc(OC)cc3OC)cc2nc1CC	-15%	-5%	x	8%[59 µM]	-7%	21%
CCOC(=O)C1CCCN(C(=O)c2ccc3c(c2)sc2nc(-c4cccc(OC)c4)cn23)C1 (stereo not given)	-13%	-18%	x	-22%[59 µM]	-7%	20%
O=Cc1cn[nH]c1-c1cccc([N+](=O)[O-])c1	-1%	1%	x	-34%	-14%	18%
COc1ccc(Nc2nc3ccc(OC)cc3s2)cc1	-21%	56µM*	-21%	40µM*	u	-27%
COc1ccc(-n2cc(C(=O)O)c(=O)cc2C)cc1	u	u	-6%	45µM*	u	-3%
O=C(Cc1ccccc1)N1CCN(c2ccc([N+](=O)[O-])cc2)CC1	-2%	-1%	x	77%	-8%	24%
O=C(CSc1nc(-c2ccccc2)no1)N1CCN(c2ccc(F)cc2)CC1	-8%	1%	x	-3%[59 µM]	-1%	30%
COc1ccccc1C1=NNC(=Nc2cccc(S(=O)(=O)N(C)C)c2)SC1	4%	u	u	16µM*	-21%	u
CCOC(=O)Cc1csc(NC(=O)CSc2cc(Cl)ccc2Cl)n1	2%	u	3%	22µM*	1%	27%
CCCC(=O)NC(c1ccc(N(C)C)cc1)c1c(O)ccc2ccccc12 (stereo not given)	31%	18µM*	u	32µM*	32µM*	50µM*
Cc1cc(=O)[nH]c(NN=Cc2cc(Br)ccc2O)n1	5%	x	x	x	79µM*	17%
CC(C)(C)C1CCc2c(sc(NC(=O)Cn3nnc(-c4cccc(C(F)(F)F)c4)n3)c2C#N)C1 (stereo not given)	4%	-15%	x	-27%[59 µM]	-17%	11%
CCC(=O)OC1(C)C(=O)C=C2C=C(c3ccsc3)OC=C2C1=O (stereo not given)	1%	50µM*	x	u	28µM*	u
Cc1cc(N2CCCC2)nc2ccc(NC(=S)NCCCOC(C)C)cc12	-2%	u	x	u	-18%	39%
CN1CCN(/N=C/c2ccc(N(c3ccccc3)c3ccccc3)cc2)CC1	-6%	35µM*	23%	8%[12.7 µM]	18µM*	-38%
O=C(N=C1c2ccccc2CN1c1ccccc1)c1cccc([N+](=O)[O-])c1	-5%	-33%	-4%	50µM*	u	-22%
CC1CC(C)CN(C(=O)c2ccc(NS(=O)(=O)c3ccc4[nH]c(=O)[nH]c4c3)cc2)C1 (stereo not given)	6%	-5%	-2%	50µM*	-10%	9%
O=C(CCCOc1ccccc1)Nc1cc(S(=O)(=O)N2CCOCC2)ccc1N1CCOCC1	-5%	2%	-4%	7%[12.7 µM]	-8%	44%
COn1c(=O)c(-c2cccc(Br)c2)[n+]([O-])c2ccccc21	-7%	-35%	7%	7%	-7%	39%
SMILES	GLS inh	BAZ2B block	L3MBTL1 inh	G9a inh	JMJD2A Tudor	HP1b chromo inh
Cc1cccc(-n2c(Cn3nc(C)c([N+](=O)[O-])c3C)n[nH]c2=S)c1	14%	12%[57.1 µM]	3%	u	22µM*	-7%
Cn1c(=O)c(Oc2ccc(Cl)cc2)c(O)c2ccccc21	7%	3%	2%	79µM*	-1%	34%
OCCN1CCN(Cc2cc(Cl)c3cccnc3c2O)CC1	8%	7.9µM*	x	50µM*	13µM*	4%
Cc1ccc(NC(=O)c2cnc3cc(C)ccn3c2=O)c(C)c1	-8%	2%	x	0%[59 µM]	-3%	30%
CCOC(=O)c1c(C)c(C(=O)Nc2ccc(N(C)C)cc2)c(C)n1CC	12%	u	-14%	2µM*	u	-10%
Cc1ccc(C)c2[nH]c(=O)c(CN(CC3CCCO3)C(=S)NCc3ccco3)cc12 (stereo not given)	10%	-31%	x	45µM*	-18%	19%
COc1ccccc1/C=N\Nc1ccccc1[N+](=O)[O-]	-2%	3.2µM*	-27%	7.9µM*	8.9µM*	13µM*
O=C(CSc1nnnn1Cc1ccccc1)NC1CCCCC1	-3%	-13%	0%	50µM*	-1%	38%
CCC1CN(C(=O)N2CCC(C(=O)NCCc3ccc(Cl)cc3)CC2)c2ccccc2O1 (stereo not given)	3%	-16%	x	-6%[59 µM]	-10%	33%
CCN1CCN(Cc2c(O)ccc3oc(C)c(C(=O)Nc4ccc(OC)cc4)c23)CC1	18%	-23%	x	-1%[59 µM]	-15%	15%
Cc1cc(C)n(-c2nc(Nc3ccccc3)nc(-n3nc(C)cc3C)n2)n1	-14%	79µM*	-5%	u	u	25%
CCOc1ccc(-c2cc3c(=O)n(Cc4nc(-c5ccccc5OCC)oc4C)ccn3n2)cc1Cl	-10%	0%	x	-1%[59 µM]	-14%	-5%
COc1ccc(OCC(=O)Nc2ccc3c(c2)N(C)C(=O)c2ccccc2S3)cc1	-1%	-13%	x	-5%[59 µM]	-30%	-13%
C=CCn1c(SCC(=O)Nc2ccc3c(c2)OCCO3)nnc1-c1ccccn1	3%	u	-3%	-2%	89µM*	11%
CC(=O)Nc1ccc(S(=O)(=O)Nc2cc(S(=O)(=O)N3CCCCC3)ccc2O)cc1	21%	-3%	10%	28µM*	u	7%
COc1cc(Cl)c(C)cc1NC(=O)CC(c1ccc(F)cc1)N1Cc2ccccc2C1=O (stereo not given)	-6%	-32%	x	-11%[59 µM]	-10%	12%
COc1cc(O)c(C(=O)/C=C/c2ccc(OC)c(O)c2)c(OC)c1	x	x	x	-49%[2.33 µM]	x	x

Bioassay records deposited in PubChem BioAssay by National Center for Advancing Translational Sciences (NCATS).
